For 38 molecules, growth results are on record in PubChem BioAssay (NCI).

Molecules are shown by their SMILES. About 83,000 compounds went through this panel and 20% of them were active in at least one assay; those are over-represented in the sample as a whole.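 Plates (96-well) were seeded with cells, treated with compound at one concentration, and incubated for 48 hours before percent growth was determined.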 Unmarked numbers belong to inactive results. Activity calls are given as the source filed them. The calls were made as follows: active = growth percent below 10; inactive = the rest.

One assay relates to 786-0 renal. Briefly: NCI-60 one-dose screen, 48 h (100 = growth as untreated, 0 = no growth, -100 = all killed). Particulars: 10 µM unless noted.
Regarding `COc1cc2ncnc(Nc3ccc(S(=O)(=O)Nc4nccs4)cc3)c2cc1OCCCN1CCOCC1`, the growth is 108%.
The same measure, in the same setting: for `Fc1ccc(-c2cnc3nonc3n2)c(F)c1` the value was 104%; for `COCc1nc(NS(=O)(=O)c2ccc(N)cc2)nc(C)c1Br`, 100%; for `COc1ncnc2[nH]cc(CN3CCN(c4ccc(F)cc4)CC3)c12`, 103%.
Same read-out and setting: for `CC(C)N(C(=S)SSC(=S)N(C(C)C)C(C)C)C(C)C` the value was 101%; for `COc1cc2c(=O)n(CCCN(C)C)c3c4cc[nH]c4ncc3c2cc1OC`, 33.7%; for `CCCCCCCCN(CCCCCCCC)C(=O)CCl`, 80.6%.
Same read-out and setting: for `COc1cc(/C=N/NC(=O)Cn2c(-c3ccc(C)o3)nc3ccccc32)ccc1OCc1ccccc1` the value was 99%; for `CCN(CC)c1ccc(/C=N/NC(=O)C[N+](C)(C)C)cc1`, 101%.
On to `c1cc2c(cc1-c1cnc3nonc3n1)OCO2`, for which the growth was 109%.
Same read-out and setting: for `CC(C)[C@@]12C[C@@H](OC(=O)C3CO3)[C@@](C)(O1)[C@@H]1CC[C@@H](C)[C@H]1[C@@H]2OC(=O)/C=C/c1ccccc1` (stereo partly specified) the value was 95.5%; for `ClC1(Cl)C2CCCCCCC21` (stereo unspecified), 94.9%.
Consider `CCCCOc1nc2ccccc2cc1/C=C/c1cc(/C=C/c2cc3ccccc3nc2OCCCC)n(-c2ccccc2)n1`, for which the growth was 107%.
Same read-out and setting: for `S=C(S)Oc1cccc2cccnc12` the value was 103%; for `Cc1cc(-c2ccc(N=Nc3c(S(=O)(=O)O)cc4cc(S(=O)(=O)O)cc(O)c4c3O)c(C)c2)ccc1N=Nc1c(S(=O)(=O)O)cc2cc(S(=O)(=O)O)cc(O)c2c1O`, 113%.
On to `O=C(NCCN1CCCCC1)n1cc(-c2ccncc2)c(-c2ccc(Cl)c(O)c2)n1`, for which the growth is 85.9%.
Same read-out and setting: for `N/C(=N\OC(=O)c1ccccc1)C(Cc1ccccc1)C(=O)NOC(=O)c1ccccc1` (stereo unspecified) the value was 48.7%.
The same measure, in the same setting: for `Nc1ncnc2c1N=C(c1ccc3c(c1)OCO3)CC(c1ccc(Cl)cc1)N2` (stereo unspecified) the value was 74.3%; for `COc1ccc(C(=O)OC2C(OC3C(O)COC(O[C@H]4C[C@H]5[C@@H]6CC=C7C[C@@H](O)CC[C@]7(C)[C@H]6CC[C@]5(C)[C@H]4[C@H](C)C(=O)CCC(C)C)C3OC(C)=O)OCC(O)C2O)cc1` (stereo partly specified), -41.2% (active).
Still for that read-out and setting: for `O=C(Nc1ccncc1)C(=O)c1cn(S(=O)(=O)c2cccc(Cl)c2F)c2ccccc12` the value was 77.3%; for `OC(CCCCCCCCC(O)CN1CCc2ccccc2C1)CN1CCc2ccccc2C1` (stereo unspecified), 94.7%; for `CCCNCCC(C)=O`, 110%.
For the molecule `CC1OC(n2c3ccccc3c3c4c(c5c6ccccc6[nH]c5c32)C(=O)N(CCN2CCOCC2)C4=O)CC(O)C1O` (stereo unspecified), the growth is 6.66% (active).
The same measure, in the same setting: for `COc1ccc(-c2nc(SCCC(C)C)nc(Nc3ccc(C(=O)O)cc3)c2C#N)cc1` the value was 97%.
Still for that read-out and setting: for `CCOC(=O)C1C(=O)C=C(c2cc(OC)c(OC)c(OC)c2)CC1c1sc(N(C)Cc2ccccc2)nc1Cl` (stereo unspecified) the value was 85.9%.
The same measure, in the same setting: for `C#Cc1cccc(Nc2nc3cc([N+](=O)[O-])ccc3nc2Nc2ccc(O)cc2)c1` the value was -11.7% (active); for `O=C(Nc1cccc(-n2ccc3c(NC(=O)c4ccccc4)nccc32)c1)c1ccc(N2CCOCC2)c(C(F)(F)F)c1`, -12.3% (active).
Take `Cc1ccc(NC(=O)c2sc3nc4c(cc3c2N)C(=O)CCC4)cc1Cl`: the growth was 104%.
Consider `COc1ccc(-c2cc(C(=O)Nc3ccc(C)cc3)nc3[nH]c(=O)sc23)cc1`, for which the growth is 65.2%.
On the same count and under the same terms, for `COc1cc(/C=C/c2cc(/C=C/c3ccc(O)c(OC)c3)n(C(=O)Nc3ccc(F)c(Cl)c3)n2)ccc1O` the value was -32.9% (active).
The same measure, in the same setting: for `COc1cc2c(c(OC)c1O)C(=O)C(OC)C(c1ccc(O)c(O)c1)O2` (stereo unspecified) the value was 17%.
The same measure, in the same setting: for `CCOC(OCC)c1cnc2nc(NC(C)=O)[nH]c(=O)c2n1` the value was 97.5%.
As to `S=C(Cc1ccccc1)N1CCN(c2ccccc2Cl)CC1`, the growth is 96.7%.
Still for that read-out and setting: for `CCCCOc1nc2ccc(C)cc2cc1/C=C/C(=O)/C=C(O)/C=C/c1cc2cc(C)ccc2nc1OCCCC` the value was 96.5%; for `COc1ccccc1CNCCCN1C(=O)c2ccc3c4c(ccc(c24)C1=O)C(=O)N(CCCCNCCCN)C3=O`, 40%.
Regarding `OC(COCc1ccccc1)COCc1ccccc1`, the growth is 108%.
As to `CC(C)CC1NC(=O)C(CC(C)C)N(CO)C1=O` (stereo unspecified), the growth was 102%.
Same read-out and setting: for `OCCN(CCO)c1ccc2ccccc2c1` the value was 111%.

A further assay deals with COLO 205 colon. The description is as above. The settings on record: 10 µM unless noted.
On to `COc1cc2ncnc(Nc3ccc(S(=O)(=O)Nc4nccs4)cc3)c2cc1OCCCN1CCOCC1`, for which the growth was 103%.
On the same count and under the same terms, for `Fc1ccc(-c2cnc3nonc3n2)c(F)c1` the value was 92.5%; for `COCc1nc(NS(=O)(=O)c2ccc(N)cc2)nc(C)c1Br`, 108%; for `COc1ncnc2[nH]cc(CN3CCN(c4ccc(F)cc4)CC3)c12`, 116%.
Still for that read-out and setting: for `CC(C)N(C(=S)SSC(=S)N(C(C)C)C(C)C)C(C)C` the value was 112%.
Still for that read-out and setting: for `COc1cc2c(=O)n(CCCN(C)C)c3c4cc[nH]c4ncc3c2cc1OC` the value was 13.2%; for `CCCCCCCCN(CCCCCCCC)C(=O)CCl`, 108%.
For `COc1cc(/C=N/NC(=O)Cn2c(-c3ccc(C)o3)nc3ccccc32)ccc1OCc1ccccc1`, the growth was 102%.
Same read-out and setting: for `CCN(CC)c1ccc(/C=N/NC(=O)C[N+](C)(C)C)cc1` the value was 111%.
Same read-out and setting: for `c1cc2c(cc1-c1cnc3nonc3n1)OCO2` the value was 91.2%.
Still for that read-out and setting: for `CC(C)[C@@]12C[C@@H](OC(=O)C3CO3)[C@@](C)(O1)[C@@H]1CC[C@@H](C)[C@H]1[C@@H]2OC(=O)/C=C/c1ccccc1` (stereo partly specified) the value was 107%; for `ClC1(Cl)C2CCCCCCC21` (stereo unspecified), 129%; for `CCCCOc1nc2ccccc2cc1/C=C/c1cc(/C=C/c2cc3ccccc3nc2OCCCC)n(-c2ccccc2)n1`, 99.6%.
Turning to `S=C(S)Oc1cccc2cccnc12`, the growth is 111%.
Still for that read-out and setting: for `Cc1cc(-c2ccc(N=Nc3c(S(=O)(=O)O)cc4cc(S(=O)(=O)O)cc(O)c4c3O)c(C)c2)ccc1N=Nc1c(S(=O)(=O)O)cc2cc(S(=O)(=O)O)cc(O)c2c1O` the value was 92%; for `O=C(NCCN1CCCCC1)n1cc(-c2ccncc2)c(-c2ccc(Cl)c(O)c2)n1`, 87%; for `N/C(=N\OC(=O)c1ccccc1)C(Cc1ccccc1)C(=O)NOC(=O)c1ccccc1` (stereo unspecified), 69.3%.
Same read-out and setting: for `Nc1ncnc2c1N=C(c1ccc3c(c1)OCO3)CC(c1ccc(Cl)cc1)N2` (stereo unspecified) the value was 68.1%; for `COc1ccc(C(=O)OC2C(OC3C(O)COC(O[C@H]4C[C@H]5[C@@H]6CC=C7C[C@@H](O)CC[C@]7(C)[C@H]6CC[C@]5(C)[C@H]4[C@H](C)C(=O)CCC(C)C)C3OC(C)=O)OCC(O)C2O)cc1` (stereo partly specified), -64.3% (active); for `O=C(Nc1ccncc1)C(=O)c1cn(S(=O)(=O)c2cccc(Cl)c2F)c2ccccc12`, 106%.
Still for that read-out and setting: for `OC(CCCCCCCCC(O)CN1CCc2ccccc2C1)CN1CCc2ccccc2C1` (stereo unspecified) the value was 101%.
`CCCNCCC(C)=O`: the growth is 108%.
Same read-out and setting: for `CC1OC(n2c3ccccc3c3c4c(c5c6ccccc6[nH]c5c32)C(=O)N(CCN2CCOCC2)C4=O)CC(O)C1O` (stereo unspecified) the value was 20%.
The same measure, in the same setting: for `COc1ccc(-c2nc(SCCC(C)C)nc(Nc3ccc(C(=O)O)cc3)c2C#N)cc1` the value was 104%; for `CCOC(=O)C1C(=O)C=C(c2cc(OC)c(OC)c(OC)c2)CC1c1sc(N(C)Cc2ccccc2)nc1Cl` (stereo unspecified), 97.1%.
For `C#Cc1cccc(Nc2nc3cc([N+](=O)[O-])ccc3nc2Nc2ccc(O)cc2)c1`, the growth is -49.9% (active).
Same read-out and setting: for `O=C(Nc1cccc(-n2ccc3c(NC(=O)c4ccccc4)nccc32)c1)c1ccc(N2CCOCC2)c(C(F)(F)F)c1` the value was -23.4% (active); for `Cc1ccc(NC(=O)c2sc3nc4c(cc3c2N)C(=O)CCC4)cc1Cl`, 128%.
Turning to `COc1ccc(-c2cc(C(=O)Nc3ccc(C)cc3)nc3[nH]c(=O)sc23)cc1`, the growth was 78.8%.
Still for that read-out and setting: for `COc1cc(/C=C/c2cc(/C=C/c3ccc(O)c(OC)c3)n(C(=O)Nc3ccc(F)c(Cl)c3)n2)ccc1O` the value was -59.4% (active); for `COc1cc2c(c(OC)c1O)C(=O)C(OC)C(c1ccc(O)c(O)c1)O2` (stereo unspecified), 88%; for `CCOC(OCC)c1cnc2nc(NC(C)=O)[nH]c(=O)c2n1`, 121%.
Still for that read-out and setting: for `S=C(Cc1ccccc1)N1CCN(c2ccccc2Cl)CC1` the value was 109%.
Still for that read-out and setting: for `CCCCOc1nc2ccc(C)cc2cc1/C=C/C(=O)/C=C(O)/C=C/c1cc2cc(C)ccc2nc1OCCCC` the value was 114%; for `COc1ccccc1CNCCCN1C(=O)c2ccc3c4c(ccc(c24)C1=O)C(=O)N(CCCCNCCCN)C3=O`, -83.7% (active).
Take `OC(COCc1ccccc1)COCc1ccccc1`: the growth was 110%.
Same read-out and setting: for `CC(C)CC1NC(=O)C(CC(C)C)N(CO)C1=O` (stereo unspecified) the value was 111%; for `OCCN(CCO)c1ccc2ccccc2c1`, 106%.
